Most compounds without a hit are left out; they make up all but 2.4% or so of the library.
Pol eta inh-1 = qHTS for Inhibitors of Polymerase Eta; DNA polymerase eta (Homo sapiens), Q9Y253; recombinant Pol eta, fluorescent DNA replication assay; Potency, µM (titrated, usually from 114 µM), for inactives: top-dose activity change, negative = inhibition, actives largely listed as inhibitors; 390,000 compounds, 1.2% hits; also: % is scaled to controls: 0 for no effect and ±100 for the full control effect
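Pol eta (10 nM) was preincubated with compounds for 15 min at room temperature, after which fluorescent replication substrate (50 nM final) was added to start the reaction. Fluorescence was read kinetically at 0 and 10 min.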
Pol kappa inh-1 = qHTS for Inhibitors of Polymerase Kappa. DNA polymerase kappa (Homo sapiens), Q9UBT6. purified Pol kappa, fluorescent DNA synthesis assay, 10 min. Potency, µM (highest dose often 107 µM), without a hit: top-dose activity, negative = inhibition, hits mostly inhibitors. 400,000 compounds, 0.53% hits; also: % is scaled to controls: 0 for no effect and ±100 for the full control effect
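Fluorescent qHTS in 1536-well format: enzyme (10 nM) and compound sat 15 min at room temperature before 50 nM substrate (final) was added. Signal taken at 0 and 10 min; no-enzyme buffer wells were negative controls.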
TDP1 inh = qHTS Assay for Inhibitors of Tyrosyl-DNA Phosphodiesterase (TDP1). Tyrosyl-DNA phosphodiesterase 1 (Homo sapiens), Q9NUW8. recombinant TDP1, AlphaScreen DNA substrate cleavage. Potency, µM (top dose mostly 130 µM), for inactives: at the highest dose activity change, negative = inhibition, usual class: inhibitors. 350,000 compounds, 0.28% hits; also: % is scaled to controls: 0 for no effect and ±100 for the full control effect; nearly all actives have a fitted effect of over 40% in size
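Tdp1 1 nM final; 15 min RT w/ cpd; substrate 15 nM, 5 min; beads 10 ug/ml, 10 min; AlphaScreen read. Neg ctrl: no enzyme.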
POLB inh = qHTS Assay for Inhibitors of DNA Polymerase Beta | P06746 | Pol beta primer extension/strand displacement, fluorescence kinetic | Potency, µM (highest dose often 114 µM), for inactives: at the highest dose activity change, negative = inhibition, hits mostly inhibitors | 340,000 compounds, 1.3% hits; also: % is scaled to controls: 0 for no effect and ±100 for the full control effect
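Enzyme-only controls used 10 nM Pol beta; buffer lacking enzyme served as negative control. Compound preincubated 15 min, then 50 nM substrate added; 0 and 10 min reads at room temperature.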
FEN1 inhibitor = qHTS Assay for the Inhibitors of Human Flap endonuclease 1 (FEN1); Potency, µM (series often up to 114 µM), inactives show top-dose activity change, negative = inhibition, hits mostly inhibitors; AID 588795, 2011; 390,000 compounds, 0.35% hits; Recombinant FEN1 flap cleavage, fluorescence, 15 min; also: % is scaled to controls: 0 for no effect and ±100 for the full control effect; nearly all actives have a fitted effect of over 65% in size
Target sequence (P39748 whole entry, looked up): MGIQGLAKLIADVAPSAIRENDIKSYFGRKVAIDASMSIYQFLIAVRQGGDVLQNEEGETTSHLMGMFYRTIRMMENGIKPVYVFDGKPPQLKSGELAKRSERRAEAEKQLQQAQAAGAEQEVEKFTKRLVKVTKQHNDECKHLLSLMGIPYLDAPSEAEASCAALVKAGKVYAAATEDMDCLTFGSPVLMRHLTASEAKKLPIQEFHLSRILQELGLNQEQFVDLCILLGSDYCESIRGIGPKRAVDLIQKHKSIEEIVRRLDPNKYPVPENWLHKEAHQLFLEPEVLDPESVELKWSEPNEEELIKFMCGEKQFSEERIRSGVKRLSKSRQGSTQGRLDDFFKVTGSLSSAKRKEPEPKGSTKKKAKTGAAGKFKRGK
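In this screen, 50 nM flap DNA substrate was added to 10 nM FEN1 pretreated with compound for 15 min at room temperature; cleavage was followed with reads at 0 and 15 min, and Hill fitting gave concentration–response parameters.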
POLI inh = qHTS for Inhibitors of Polymerase Iota; Pol iota fluorescent replication assay, 10 min; 390,000 compounds, 1% hits; AID 588590, 2011; Potency, µM (doses to about 115 µM), without a hit: at the top dose activity, negative = inhibition, usual class: inhibitors
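Pol iota at 10 nM preincubated 15 min with compounds at room temperature; reaction started with fluorescent substrate, 50 nM final. Fluorescence read kinetically at 0 and 10 min; buffer-only wells as negative control.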
Pol kappa inh-2 = qHTS for Inhibitors of Polymerase Kappa: Confirmatory Assay for Cherry-picked Compounds; purified Pol-kappa, fluorescent strand-displacement substrate; shares compounds with Pol eta inh-1; AID 720501, 2013; 920 compounds, 76% hits; Potency, µM, most hits filed as inhibitors
Pol eta inh-2 = qHTS for Inhibitors of Polymerase Eta: Confirmatory Assay for Cherry-picked Compounds; shares compounds with Pol eta inh-1; Pol eta primer extension, TAMRA/BHQ fluorescence, 10 min; Potency, µM, most hits filed as inhibitors; 2,600 compounds, 64% hits
Active calls of the source: *; ? = inconclusive; . = not tested or not shown; [ ] = dose if it differs, or a comment. Calls follow the shape of the dose curve; as a rule, active = well fitted curve in the direction sought with a large enough effect; inconclusive = small, poorly fitted or top-dose-only effect, or another doubt; inactive = no such curve, though single readings can be large; an effect the other way counts as inactive or inconclusive. Potency is read from the fitted curve at half-maximal effect.

SMILES	Pol eta inh-1	Pol kappa inh-1	TDP1 inh	POLB inh	FEN1 inhibitor	POLI inh	Pol eta inh-2	others
C/C(=N\Nc1ccc(Cl)c(C(=O)O)c1)c1cccc2ccccc12	7.9µM*	?	-4%	28µM*	-4%	16µM*	27*
COc1ccc(/C=C/C(=O)NCC(=O)N=Nc2c(O)[nH]c3ccc([N+](=O)[O-])cc23)cc1	35µM*	-6%	50µM*	50µM*	?	34%	.	Pol kappa inh-2=84*
O=C(N/N=C/C(Br)=C/c1ccccc1)c1cnccn1	-4%	-13%	8%	?	2%	?	.
N=C1/C(=C\c2ccc(Br)o2)C(=O)N=C2SC(CC(=O)N3CCCCC3)=NN12	22µM*	32µM*	-12%	?	?	?	85*
O=C(O)c1[nH]c2ccc(Cl)cc2c1CC(=O)N1CCN(C(=O)c2ccco2)CC1	7.1µM*	50µM*	.	13µM*	-16%	?	30*
COC(=O)c1ccc(-c2ccc(/C=N/N3C(=O)C4C5C=CC(CC5)C4C3=O)o2)cc1 (stereo not given)	-3%	-11%	5%	?	0%	56%	.
Cc1ccc(NC(=O)CCNS(=O)(=O)c2ccc3c(c2)oc(=O)n3C)cc1	50µM*	89µM*	-2%	-3%	6%	20µM*	?
COCC(C)Nc1ncnc2c1cnn2-c1ccc(C)c(C)c1 (stereo not given)	-20%	-5%[60.1 µM]	10%	-4%	-7%	12%	.
O=C(O)C1C2C=CC3(O2)C1C(=O)N1c2ccccc2C2OCCC2C13 (stereo not given)	35µM*	-33%	40µM*	40µM*	-2%	?	?
CCCCN1CC(c2nc3ccccc3n2CCCCOc2ccccc2C)CC1=O (stereo not given)	-13%	7%	3%	6%	5%	-6%	.
N=C1/C(=C/c2ccc(OCc3ccccc3F)cc2)C(=O)N=C2SC(CC(=O)N3CCOCC3)=NN12	-11%	?	1%	?	7%	25µM*	?
Cc1ccc([C@@H]2CC=C(C(=O)O)[C@H](c3ccc(C(C)(C)C)cc3)N2S(=O)(=O)c2ccc(C)cc2)cc1	89µM*	-12%	0%	.	-8%	?	.	Pol kappa inh-2=?
O=c1c2ccccc2sn1-c1ccccc1	-9%	-13%	12%	1%	?	?	.
COCCCn1c(=N)c(S(=O)(=O)c2ccccc2)cc2c(=O)n3cc(C)ccc3nc21	-17%	2%	.	-1%	3%	8%	.
C[n+]1c(/C=C/c2ccc(N)cc2)sc2ccccc21	.	-20%	.	.	-20%	?	.
Cc1ccc(CNC(=O)c2c[nH]c3ccc(S(=O)(=O)N4CCOCC4)cc3c2=O)cc1	-9%	-12%[60.1 µM]	-4%	?	15%	?	.
CCN(CC)S(=O)(=O)c1ccc2c(c1)nc(CN(C)C(=O)Nc1ccc(C)c(F)c1)n2C	-19%	-6%[60.1 µM]	-4%	33%	-13%	6%	.
COc1cccc(/C=N/N2C(=O)CSC2=S)c1O	-9%	?	0%	?	-25%	?	?
COc1ccccc1/C=C1\SC(=S)N(CCC(=O)Nc2ccc(C(=O)O)c(O)c2)C1=O	35µM*	-34%	.	79µM*	?	?	?	Pol kappa inh-2=?
Oc1c(Br)cc(Br)cc1/C=N/n1c(-c2ccccc2)n[nH]c1=S	-12%	-25%	.	-3%	-16%	-16%	.
Cc1ccc(NC(=O)CCCn2nc(C)c3sc4ccccc4c3c2=O)c(Cl)c1	-12%	-8%	-3%	10%	-13%	26%	.
CCCCOC(=O)c1cc(-c2ccc(/C=N/n3cnnc3)o2)ccc1Cl	3%	-5%	.	.	-9%	?	.
COc1cc(C2C(C#N)=C(N)OC3=C2C(=O)CC(C)(C)C3)cc2c1OCO2 (stereo not given)	?	?	.	.	-9%	25µM*	?
CC(=O)c1ccc(NC(=O)Cn2cc(S(=O)(=O)Cc3cccc(Cl)c3)c3ccccc32)cc1	-10%	0%	6%	-2%	6%	22%	.
COc1cc(/C=C2\NC(=S)NC2=O)ccc1OCc1cccc(C(=O)O)c1	22µM*	?	.	?	-26%	?	38*	Pol kappa inh-2=21*
SMILES	Pol eta inh-1	Pol kappa inh-1	TDP1 inh	POLB inh	FEN1 inhibitor	POLI inh	Pol eta inh-2	others
CCCN1C(=O)/C(=C\C=C2\N(CC)c3ccccc3C2(C)C)SC1=S	?	-16%	6%	-14%	?	?	.	Pol kappa inh-2=53*
Cc1ccc(Cl)cc1N1CCN(C(=O)Cn2cnc3nc4c(cc3c2=O)CCCC4)CC1	-15%	-2%[60.1 µM]	7%	4%	-18%	11%	.
O=C(c1ccccc1)c1ccc2nc(-c3ccco3)c(-c3ccco3)nc2c1	13µM*	25µM*	-8%	8.9µM*	?	4µM*	?	Pol kappa inh-2=?
COc1ccc(-n2c(NC(=O)c3ccco3)c(C#N)c3nc4ccccc4nc32)cc1	20µM*	-28%	3%	-117%	?	26%	85*	Pol kappa inh-2=67*
Cc1ccc(S(=O)(=O)N2[C@@H](c3ccccc3)C(C(=O)O)=CC[C@H]2c2cccc(Cl)c2)cc1	1%	-12%	-1%	.	-3%	4%	.
Cc1ccnc(NC(=O)COC(=O)c2ccc(F)cc2F)n1	45µM*	-44%	.	1%	16%	?	?
